In the supplement of paper PMC9694430:

What was measured:
Assay in all cases: thermal shift delta Tm vs DMSO control; higher = stronger stabilization (binding)
Details in all cases: 12.5 µM; protein concentration 2 µM
[1] = system: LOC_OS04G57630-cb004
Procedure, shortened: (§1)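 The melting temperature shift given here is a triplicate mean, measured against protein that received only DMSO. Melting temperatures came from Boltzmann fits of differential scanning fluorimetry data on E. coli-expressed, purified rice kinase domain constructs. Each 19.5 μl well contained 2 μM kinase, 100 mM potassium phosphate pH 7.5, 150 mM NaCl, 10% glycerol, 5 × SYPRO Orange and compound in DMSO. Plates were scanned from 25°C to 95°C at 0.05°C/s.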

[2] = system: LOC_OS05G07850-cb002
Procedure, shortened: as §1

[3] = system: LOC_OS05G16824-cb004
Procedure, shortened: as §1

[4] = system: LOC_OS05G28520-cb001
Procedure, shortened: as §1

[5] = system: LOC_OS05G30820-cb001
Procedure, shortened: as §1

[6] = system: LOC_OS05G43570-cb004
Procedure, shortened: as §1

[7] = system: LOC_OS06G16330-cb003
LOC_OS06G16330-cb003, sequence (as listed by the source): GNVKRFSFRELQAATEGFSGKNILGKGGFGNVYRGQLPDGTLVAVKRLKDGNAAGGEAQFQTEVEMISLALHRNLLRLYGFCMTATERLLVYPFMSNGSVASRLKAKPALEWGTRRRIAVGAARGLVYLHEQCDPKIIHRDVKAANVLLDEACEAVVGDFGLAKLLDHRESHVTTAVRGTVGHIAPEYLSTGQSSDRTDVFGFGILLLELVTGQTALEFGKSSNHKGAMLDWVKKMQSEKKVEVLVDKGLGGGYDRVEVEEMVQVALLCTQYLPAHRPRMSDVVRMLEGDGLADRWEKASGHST
Procedure, shortened: as §1

[8] = system: T1, LOC_OS06G22820-cb001
T1 sequence (whole entry): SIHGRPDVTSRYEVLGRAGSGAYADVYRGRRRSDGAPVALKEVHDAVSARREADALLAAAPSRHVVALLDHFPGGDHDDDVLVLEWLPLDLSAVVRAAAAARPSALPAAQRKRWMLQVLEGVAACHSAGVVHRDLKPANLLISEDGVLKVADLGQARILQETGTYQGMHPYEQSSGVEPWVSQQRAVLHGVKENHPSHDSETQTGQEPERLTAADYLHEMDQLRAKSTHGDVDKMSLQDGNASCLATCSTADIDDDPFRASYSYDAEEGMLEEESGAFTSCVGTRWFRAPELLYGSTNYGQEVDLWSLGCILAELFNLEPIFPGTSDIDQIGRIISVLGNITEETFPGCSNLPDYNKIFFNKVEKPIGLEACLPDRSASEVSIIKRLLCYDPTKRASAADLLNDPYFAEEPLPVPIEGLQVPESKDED
Procedure, shortened: as §1

[9] = system: LOC_OS07G06570-cb004
Procedure, shortened: as §1

[10] = system: LOC_OS07G07230-cb001
Procedure, shortened: as §1

SMILES | thermal shift delta Tm [1] [°C] | thermal shift delta Tm [2] [°C] | thermal shift delta Tm [3] [°C] | thermal shift delta Tm [4] [°C] | thermal shift delta Tm [5] [°C] | thermal shift delta Tm [6] [°C] | thermal shift delta Tm [7] [°C] | thermal shift delta Tm [8] [°C] | thermal shift delta Tm [9] [°C] | thermal shift delta Tm [10] [°C]
CCOc1cc(N2CCC(O)CC2)ccc1Nc1ncc2c(n1)N(C)c1ccccc1C(=O)N2C | -0.09 | 1.85 | -1.07 | 0.32 | 0.48 | 0.23 | 0.05 | 0.49 | 1.48 | 0.47
CCn1c(-c2nonc2N)nc2c(C#CC(C)(C)O)ncc(OC[C@H]3CCCNC3)c21 | 0.06 | 0.29 | -1.28 | 0.27 | 0.49 | 1.47 | -0.37 | 0.88 | 0.7 | 0.32
Cc1cc(Nc2ncnc3ccc(-c4ccc(CNCCS(C)(=O)=O)o4)cc23)ccc1Oc1ccn2ncnc2c1 [HER2-Inhibitor-1] | 2.09 | 6.61 | 2.73 | 1.2 | 0.57 | 0.41 | 3.81 | 0.78 | 1.57 | 0.55
Cc1ccc(Nc2nccc(N(C)c3ccc4c(C)n(C)nc4c3)n2)cc1S(N)(=O)=O | 0.96 | 8.97 | 4.72 | 0.97 | 0.39 | 1.48 | 3.83 | 0.9 | 1.14 | 0.54
COc1cc2c(N3CCN(C(=O)Nc4ccc(OC(C)C)cc4)CC3)ncnc2cc1OCCCN1CCCCC1 [Tandutinib (MLN518)] | 2.05 | 1.44 | 0.72 | 0.2 | 0.16 | 0.41 | -1.38 | 0.3 | 1.1 | 0.38
COc1cc2ncnc(Nc3ccc(F)c(Cl)c3)c2cc1NC(=O)/C=C/CN1CCCCC1 | 0.99 | 0.3 | -1.53 | 1.09 | 0.67 | 1.72 | 0.01 | 1.31 | 1.37 | 0.21
O=C(NOCCO)c1ccc2cncn2c1Nc1ccc(I)cc1F | -0.36 | -0.3 | -1.92 | 0.09 | 0.54 | 0.3 | -0.27 | 0.39 | 0.35 | 0.91
Cn1cnc2c(F)c(Nc3ccc(Br)cc3F)c(C(=O)NOCCO)cc21 | 0.45 | 1.86 | -1.71 | 0.55 | 0.44 | 0.51 | -0.03 | 0.61 | 1.32 | -0.18
CC(C)(C)c1nc(-c2cccc(NS(=O)(=O)c3c(F)cccc3F)c2F)c(-c2ccnc(N)n2)s1 | 1.63 | 9.38 | 8.29 | 0.83 | 3.66 | 0.62 | 3.39 | 0.62 | 0.8 | 0.6
COC1(c2sc3c(N4CCOCC4)nc(-c4cnc(N)nc4)nc3c2C)COC1 | 0.27 | 5.18 | 1.1 | 0.27 | 0.59 | 1.45 | 3.12 | 0.17 | 0.85 | 0.65
CC(C)CCN1c2nc(Nc3cc(F)c(O)c(F)c3)ncc2N(C)C(=O)C1C (stereo not given) | 1.73 | 7.46 | 8.92 | 1 | 1.42 | 0.53 | 3.47 | 1.8 | 3.6 | 0.37
